Each structure is given as a SMILES string. Calls of active or inactive are those of the source. Calls come from the whole dose curve; as a rule, active = well fitted curve in the direction sought with a large enough effect in the repeat runs; inconclusive = weak or mixed curves; inactive = flat fitted curve, though single readings scatter.
% is set by controls: 0 for no effect and ±100 for the full control effect.

This test can be described thus: qHTS assay to test for compound auto fluorescence at 590 nm (red) in HepG2 cells (AID 720674). To be noted: HepG2 autofluorescence, red 540/590 nm, 1 h; series mostly up to 91.3 µM; fluorescence, relative to Rose Bengal: at the top concentration. The source says:
U.S. Tox21 Program National Center for Advancing Translational Sciences [NCATS] NIH Chemical Genomics Center [NCGC] U.S. Environmental Protection Agency [EPA] National Institutes of Environmental Health Sciences [NIEHS] National Toxicology Program [NTP] U.S. Food and Drug Administration [FDA] Tox21 Assay Overview: Compound auto fluorescence often interferes with screening of the compound library against various biological targets and signaling pathways. Some of these compounds may have fluorophoric properties. Such properties may interfere with the assay outputs resulting in false positives and/or negatives. To decrease such complications and ensure the compound activities are relevant in terms of biological response, the Tox21 10K compound library was screened for auto fluorescence. From the fluorophores used as reporter signals in our screening assays, the auto fluorescence equivalencies of compounds against three fluorophores have been evaluated: Triamterene, Fluorescein and Rose Bengal sodium for blue, green and red fluorescence, respectively. The fluorescence intensities were measured using Excitation/Emission wavelengths at 405/460nm, 485/535nm and 540/590nm for blue, green and red labels, respectively. This assay includes the red fluorescence data.
Tox21 Assay Protocol Summary: 2,000 HepG2 cells in 5 uL of culture medium (MEM containing 10% FBS) per well were dispensed into black wall/clear bottom 1536-well plates using a Multidrop Combi Dispenser (ThermoFisher Scientific, Waltham, MA). The assay plates were incubated overnight at 37 C to allow cell attachment to the well bottom, followed by the transfer of 23 nL compound or DMSO vehicle by a pintool work station (Kalypsys , San Diego, CA). After the assay plates were incubated for 1 hr at 37 C and 5% CO2, fluorescence intensities in the assay plates were measured by an Envision (PerkinElmer, Shelton, CT) plate reader using three labels for measuring blue, green and red fluorescence at […] 460, 535 and 590 nm respectively.
A general note: Quantitative high-throughput screening tests each substance at several concentrations.
Turning to `O=C1c2ccccc2CCc2ccccc21`, the “fluorescence, relative to Rose Bengal” value was -0.175% [at 95.7 µM] (inactive).
Take `CCCCCCCCCCO`: the molecule was called inactive.
As to `CCCCCCC=O`, the molecule was classed as inactive.
On to `CCCCCCCCCCCCCCCC(=O)OC(C)C`, for which the molecule was called inactive.
The same measure, in the same setting: then `O=C(O)CCCCCCCCC(=O)O`, with “inactive”.
For `COC(=O)c1cccnc1`, the result was inactive.
Same read-out and setting: the same measure for `CNC(=S)N(C)C`: “inactive”; for `CC(=O)OC1CC(C)OC(C)O1` (stereo not given): “inactive”; for `COC(=O)CCCC(=O)OC`: “inactive”.
Same read-out and setting: the same measure for `CC1(C)OC[C@@H]2O[C@@]3(C(=O)O)OC(C)(C)O[C@H]3[C@@H]2O1`: “inactive”; for `COc1cc(OC)c(C(=O)CCCN2CCCC2)c(OC)c1`: “inactive”.
The same measure, in the same setting: the same measure for `COc1ccccc1OCC(O)CO` (stereo not given): “inactive”; for `C=C(C)[C@H]1CC=C(C)C(=O)C1`: “inactive”; for `COc1ccc(N)c(C)c1`: “inactive”.
On to `O=C1C(c2[nH]c3ccccc3c2O)=Nc2ccccc21`, for which the result was inactive.
Same read-out and setting: the same measure for `Cc1ccc2ncccc2c1`: “inactive”.
For `CN(C)CCOC(=O)COc1ccc(Cl)cc1`, the call was inactive.
Still for that read-out and setting: then `CCNc1ccccc1`, with “inactive”.
Same read-out and setting: the same measure for `NCCN1CCNCC1`: “inactive”; for `CC(=O)CC(C)(C)O`: “inactive”; for `C=C(C)CNCC`: “inactive”.
`O=C(O)c1ccc(C(=O)O)c(C(=O)O)c1`: the outcome was inactive.
Still for that read-out and setting: then `OCc1cccc(Oc2ccccc2)c1`, with “inactive”.
The same measure, in the same setting: then `CC1(C)S[C@@H]2[C@H](NC(=O)COc3ccccc3)C(=O)N2[C@H]1C(=O)O`, with “inactive”; and `CN(C)c1ccc(Cc2ccc(N(C)C)cc2)cc1`, with “inactive”; and `CCOCC(=O)O`, with “inactive”.
As to `COCCCN`, the call was inactive.
For `CC(C)(C)c1cc(Cc2cc(C(C)(C)C)c(O)c(C(C)(C)C)c2)cc(C(C)(C)C)c1O`, the molecule was called inactive.
On to `OC1C(O)C(O)C(O)C(O)C1O` (stereo not given), for which the result was inactive.
The same measure, in the same setting: the same measure for `CC1(C)CC(N)CC(C)(CN)C1` (stereo not given): “inactive”; for `C=CC(=O)OCCC(=O)O`: “inactive”; for `C[Si]1(C)O[Si](C)(C)O[Si](C)(C)O[Si](C)(C)O1`: “inactive”.
For `Nc1ccc(Cl)c(N)c1`, the outcome was inactive.
Same read-out and setting: then `C=Cc1ccc(C)cc1`, with “inactive”; and `O=c1[nH]cnc2[nH]ncc12`, with “inactive”; and `CCO[Si](CCC#N)(OCC)OCC`, with “inactive”.
Consider `CC(C)OP(=O)(CP(=O)(OC(C)C)OC(C)C)OC(C)C`, for which the “fluorescence, relative to Rose Bengal” value is 0.107% (inactive).
As to `CC(C)(Oc1ccc(CCNC(=O)c2ccc(Cl)cc2)cc1)C(=O)O`, the result was inactive.
On the same count and under the same terms, the same measure for `CC(C)c1cccc(C(C)C)c1`: “inactive”; for `CC(CCl)OP(=O)(OC(C)CCl)OC(C)CCl` (stereo not given): “inactive”.

Values taken from PubChem BioAssay (Tox21).
